# PubChem BioAssay AID777 (Sanford-Burnham Center for Chemical Genomics, 2007)
# Screen size: about 96,000 compounds; about 19,000 (20%) were called active.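 How the source made its calls: active means blocking of liver enzyme CYP2C9 beyond about 50% at 5 µM (limit read from the data); inactive means the rest.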 The list is a sample of the results. Residues, ends and D or L forms follow the SMILES beside them. *: point of attachment. Bz = O=C(c1ccccc1)*
# Biological target: Cytochrome P450 2C9 (Homo sapiens) (UniProt P11712)
# Sequence (P11712 whole entry, looked up): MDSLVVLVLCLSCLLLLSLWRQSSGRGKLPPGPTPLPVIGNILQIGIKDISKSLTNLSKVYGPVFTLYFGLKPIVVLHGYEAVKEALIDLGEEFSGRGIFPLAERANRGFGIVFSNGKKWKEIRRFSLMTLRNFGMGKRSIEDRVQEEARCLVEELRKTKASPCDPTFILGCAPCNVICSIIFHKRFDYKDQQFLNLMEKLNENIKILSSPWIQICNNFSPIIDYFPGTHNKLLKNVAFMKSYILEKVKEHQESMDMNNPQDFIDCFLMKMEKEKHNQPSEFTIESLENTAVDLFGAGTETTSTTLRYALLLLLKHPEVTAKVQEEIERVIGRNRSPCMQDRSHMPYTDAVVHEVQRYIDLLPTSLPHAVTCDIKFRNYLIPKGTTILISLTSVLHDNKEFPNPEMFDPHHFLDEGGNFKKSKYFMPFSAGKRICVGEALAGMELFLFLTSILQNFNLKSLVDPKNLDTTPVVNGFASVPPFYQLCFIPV
# Experiment: blockers of cytochrome P450 2C9 activity – biochemical, luminescence, ADME assay, primary screen (AID 777)
# Conditions: CYP2C9 Supersomes, luciferin-H conversion, at 5 µM, hits give high values
row,Compound,inhibition
1,CCc1cc(Br)ccc1NC(=O)C1CCCO1 (stereo not drawn),-2.1% (inactive)
2,Cc1ccc(N(Cc2ccc(C(=O)Nc3ccccc3C(=O)NCc3ccco3)cc2)S(C)(=O)=O)cc1C,72% (active)
3,CC(=O)c1nn(-c2cccc(Br)c2)cc1C(=O)c1cccc2ccccc12,-72% (inactive)
4,CCCSc1nsc(N)n1,16.4% (inactive)
5,O=C(NC(Cc1ccccc1)C(=O)N1CCCC1C(=O)O)c1ccccc1 (stereo not drawn) (Bz-Phe-Pro-OH; configuration not given here),-5.7% (inactive)
6,Cc1ccc(/C=N/NC(=O)C(NC(=O)c2ccccc2)c2n[nH]c(=O)c3ccccc23)cc1 (stereo not drawn),56.5% (active)
7,O=c1c2ccccc2nc2n1C(CSc1ccc(Cl)cc1)CN2 (stereo not drawn),-1.6% (inactive)
8,CCC(C)n1c(-c2cc(OC)c(OC)c(OC)c2)nc2nc3ccccc3nc21 (stereo not drawn),95.3% (active)
9,FC(F)(F)c1ccc2nnc(-c3c(Cl)cccc3Cl)n2c1,25.7% (inactive)
10,O=C(Cn1cnc2ccccc2c1=O)NCC1COc2ccccc2O1 (stereo not drawn),61.2% (active)
11,COc1ccc(NC(=O)/C(Cl)=C(/Cl)S(=O)Cc2ccc(C)cc2)cn1 (stereo not drawn),52.9% (active)
12,COc1ccc(OCCCC(=O)Oc2ccc(OC)cc2)cc1,11.2% (inactive)
13,CCN(CC)CCCNC(=O)CCc1ccccc1,1.4% (inactive)
14,CC1(C)NC(=O)N(CCOc2cccc(Oc3ccccc3)c2)C1=O,62.5% (active)
15,O=C(CCN1C(=O)c2ccccc2C1=O)Nc1cccc(F)c1,28.8% (inactive)
16,COc1ccc(-c2noc(-c3ccc(C)cc3)n2)cc1,-13.8% (inactive)
17,C1=C(N2CCOCC2)/C(=C/c2nc3ccccc3[nH]2)CC1,11.9% (inactive)
18,Cc1ccccc1NC(=O)Cc1nnc(SCC(=O)N2CCN(c3ccccc3)CC2)n1C,13.3% (inactive)
19,CCOc1ccc2nc(SC(CC)C(=O)Nc3cc(C)on3)sc2c1 (stereo not drawn),-4.1% (inactive)
20,Cc1cccc(C)c1NC1=NC(=S)N(c2ccc(N(C)C)cc2)C1(C)C,-27.7% (inactive)
21,O=C(CN1CCSCC1)N/N=C/c1ccc(F)cc1,17.1% (inactive)
22,CN1CC(c2ccccc2)C2(COc3ccccc3C2=O)C12C(=O)Nc1ccccc12 (stereo not drawn),20.5% (inactive)
23,Cc1ccc2cc(CCNC(=O)c3ccc4c(c3)OCO4)c(=O)[nH]c2c1,31.9% (inactive)
24,COc1cccc(OC)c1C(=O)Nc1nnc(C(C)C)s1,20.1% (inactive)
25,COc1ccc(Cn2c(=O)sc3ccccc32)cc1OC,29.2% (inactive)

row,Compound,inhibition
1,O=C(Nc1ccccc1N1CCCCC1)c1ccc2nccnc2c1,28.1% (inactive)
2,CN1/C(=C\C(=O)c2oc3ccccc3c2N)C(C)(C)c2ccccc21,47.6% (inactive)
3,Cc1cccc(C(=O)Nc2ccc(C(=O)/C=C/c3cccs3)cc2)c1,26.4% (inactive)
4,O=C(Nc1ccc(Cl)cc1)c1ccsn1,-4.3% (inactive)
5,O=c1cc(CO)oc(CN2CCC(Cc3ccccc3)CC2)c1O,4.2% (inactive)
6,CCc1ccc(CNC(=O)C2CC(=O)N(CCc3ccc(C)cc3)C2)cc1 (stereo not drawn),54.1% (active)
7,Cc1cccc(N2CCN(S(=O)(=O)c3ccc4[nH]c(=O)c(=O)[nH]c4c3)CC2C)c1 (stereo not drawn),52.5% (active)
8,O=C(CNC(=O)OCc1ccccc1)Oc1cc2oc(=O)cc(-c3ccccc3)c2cc1Cl,75.7% (active)
9,Cc1cccc(N2C(=O)c3cccnc3C2=O)c1,3.1% (inactive)
10,O=C(CSc1nnc(-c2cccnc2)n1Cc1ccco1)c1ccc(Cl)cc1,23.6% (inactive)
11,Cc1ccc(Cn2ccc(NC(=O)c3cc(C(C)C)on3)n2)cc1,97.5% (active)
12,CCCCCN1CC(O)=C(c2ccccc2)C1=N,-11.3% (inactive)
13,CSc1ccc(-c2c(C#N)c(N)nc3c2c(C)nn3-c2ccccc2)cc1,17.3% (inactive)
14,COC(=O)CSc1snnc1-c1ccc(Cl)c(Cl)c1,6.6% (inactive)
15,COc1ccc(OCC(=O)N2CCN(C(=O)COc3ccccc3)CC2)cc1,-2.8% (inactive)
16,O=C1c2ccccc2C2=Nc3ccccc3SC(c3ccccc3F)C12 (stereo not drawn),8.8% (inactive)
17,CS(=O)(=O)N(CC(=O)N1CCN(c2ccc(F)cc2)CC1)C1CCCCC1,21.6% (inactive)
18,CCN(CC)S(=O)(=O)c1cc(C(=O)Nc2ccccn2)ccc1C,38.8% (inactive)
19,Cc1noc(/C=C/c2ccco2)c1S(=O)(=O)N1CCC(C(=O)N2CCc3ccccc32)CC1,76.9% (active)
20,CCc1c(C)sc(NC(=O)OC)c1C(=O)N1CCOCC1,-10.7% (inactive)
21,Cc1nnc(SCC(=O)Nc2ncc3c(n2)CC(C)(C)CC3=O)s1,22.5% (inactive)
22,COc1ccc(C(=O)NCc2cn3ccccc3n2)cc1,2.4% (inactive)
23,CCOC(=O)C(CCOc1cccc(CC)c1)C(=O)OCC,57% (active)
24,C=CCCC(=O)Nc1nc(C)c(-c2csc(Nc3ccc(Cl)cc3)n2)s1,38.2% (inactive)
25,O=C(c1ccco1)N1CCN(CC(=O)N(C2CCCCC2)C2CCS(=O)(=O)C2)CC1 (stereo not drawn),-18.6% (inactive)

row,Compound,inhibition
1,O=C(Nc1ccc2oc(-c3ccc4ccccc4c3)nc2c1)c1cccs1,27.5% (inactive)
2,Nn1c(SCC(=O)NC2CCCC2)nnc1-c1ccccc1F,8.6% (inactive)
3,CCCOc1ccc(Cn2c(O)cc(=O)[nH]c2=O)cc1,-7.9% (inactive)
4,c1ccc(CSc2nnc(-c3ccco3)c(-c3ccco3)n2)cc1,72.9% (active)
5,COC(=O)C1=C(C)NC2=C(C(=O)c3ccccc32)C1c1ccc(-c2ccc(C(=O)O)cc2)o1 (stereo not drawn),97.3% (active)
6,CCOC(=O)c1ccc(COC(=O)c2cc(=O)[nH]c3ccccc23)o1,-27.9% (inactive)
7,CSc1ccc(S(=O)(=O)Nc2cccc(F)c2)cc1,93.8% (active)
8,CCOC(=O)CNC(=O)CSc1nnc(COc2ccc(Cl)cc2)n1CC,19.6% (inactive)
9,COc1ccc(-c2nnc(SCC(=O)c3cccs3)o2)c(OC)c1,16.1% (inactive)
10,O=C(NC1(C(F)(F)F)NC(=O)N(Cc2cccnc2)C1=O)c1ccccc1Cl (stereo not drawn),2.6% (inactive)
11,CS(=O)(=O)N(C(=O)NC(=O)NC1CCS(=O)(=O)C1)C1CCCCC1 (stereo not drawn),9.2% (inactive)
12,COc1ccc(C2C3=C(OC(C)=O)c4ccccc4C3=Nc3c2c(=O)n(C)c(=O)n3C)cc1 (stereo not drawn),7.6% (inactive)
13,COc1ccc(C2CC(c3ccc(C)cc3)Nc3nc(N)nn32)cc1 (stereo not drawn),27.3% (inactive)
14,CC1(C)CC(=O)C(C=NCCC2=CCCCC2)=C(O)C1,0.7% (inactive)
15,COc1ccc2[nH]c3c(=O)n(Cc4ccco4)cnc3c2c1,26% (inactive)
16,CC(Oc1ccc2ccccc2c1)C(=O)NNC(=S)NC(=O)c1ccco1 (stereo not drawn),85.3% (active)
17,CCCCN(CC)CCCNC(=O)CS(=O)(=O)Cc1nc(-c2cccc(OC)c2)oc1C,-5.6% (inactive)
18,FC(F)(F)c1cccc(NC(=S)Nc2cccc(Cl)c2)c1,-83% (inactive)
19,C=C(C)Cn1c(SCC(=O)NCc2ccco2)nc2sc3c(c2c1=O)CCC3,34.6% (inactive)
20,CCC(=O)NNc1cc(=O)c2c(=O)n(C)c(=O)n(C)c2[nH]1,4% (inactive)
21,COc1ccc(-n2nc(C(=O)NCC(=O)Nc3cccc(C)n3)c3ccccc3c2=O)cc1,23.8% (inactive)
22,CC(=O)C1C(c2cccc(Oc3ccccc3)c2)NC(=O)NC1(O)C(F)(F)F (stereo not drawn),0.7% (inactive)
23,O=C(Nc1ccccc1)N(Cc1cccnc1)Cc1ccco1,35.5% (inactive)
24,CCn1c2c(c3ccc(OC)cc31)CCCC2=O,41.1% (inactive)
25,COc1ccc(N2C(=O)C3CCCN3C2c2cc(OC)c(OC)cc2OC)cc1 (stereo not drawn),-1.9% (inactive)

row,Compound,inhibition
1,Cc1onc(-c2ccccc2)c1C(=O)Nc1ccccc1C#N,62.8% (active)
2,COc1ccc(NC(=O)Nc2ccc3nc(C)c(C)nc3c2)cc1,18.7% (inactive)
3,O=C(CN1CCCCCC1)Nc1ccc(Br)cc1Br,16.5% (inactive)
4,CCC1C(C#N)=C(SC)NC2=C1C(=O)CC(C)(C)C2 (stereo not drawn),19% (inactive)
5,CC1CCc2c(sc3c2C2=NS(=O)(=O)CCN2C=N3)C1 (stereo not drawn),6.8% (inactive)
6,CCC1(CC)Cc2ccccc2-c2nc3ccccc3c(=O)n21,19.3% (inactive)
7,CCCn1c(SCC(N)=O)nnc1C(C)C,-8% (inactive)
8,COc1cc2c(cc1NC(=O)CN1CCN(S(=O)(=O)c3ccc(F)cc3)CC1)oc1ccccc12,78.7% (active)
9,CC1CC2=C(CC1/C=N/NC(N)=S)C(C)(C)CCC2 (stereo not drawn),43.1% (inactive)
10,COc1cccc(-n2cc3c(c2-c2ccccc2)c(=O)n(C)c(=O)n3C)c1,64.6% (active)
11,COC(=O)c1ccc2c(c1)S(=O)(=O)NC(=NCCCN1CCOCC1)S2,11.4% (inactive)
12,O=C(NCc1cccs1)c1ccc2c(c1)ncn2C1CCCC1,25.4% (inactive)
13,CC(=O)Nc1ccc(NC(=O)CN2CCCC(C)C2)c(Cl)c1 (stereo not drawn),18.3% (inactive)
14,Cc1ccc(S(=O)(=O)NCC(=O)OCC(=O)N2CCc3ccccc32)cc1,-28.2% (inactive)
15,COc1ccc(NC(=O)C(CC(C)C)NS(=O)(=O)c2ccc3c(c2)CCN3C(C)=O)cc1OC (stereo not drawn),7.4% (inactive)
16,O=C(COC(=O)c1ccccc1C(=O)c1ccccc1)c1ccco1,90.4% (active)
17,CC(=O)c1cccc(NC(=O)N2CCCC2C(=O)NCCc2ccccc2)c1 (stereo not drawn),-8.8% (inactive)
18,CS(=O)(=O)c1ccc2nc(NC(=O)C3CCCCC3)sc2c1,7.3% (inactive)
19,Cc1csc(OCC(=O)Nc2ccc(C)c(C)c2)n1,4.4% (inactive)
20,O=C(NC1CCN(Cc2ccccc2)CC1)c1ccccc1F,7.8% (inactive)
21,CCC(=O)Nc1ccc(C(=O)Nc2cc(C)on2)cc1,8.5% (inactive)
22,CCc1nn(-c2cc(Oc3cccc4ccccc34)nc(-c3ccccc3)n2)c(N)c1C#N,20% (inactive)
23,c1cc(-n2cnnn2)ccc1NC1=NCCC1,-26.8% (inactive)
